From PubChem BioAssay

Experiment: optical density change of DRC41 E. coli – strain DRC41, OD650, 24 h, E. coli filamentation project, primary screen (AID 1093);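 also: MC1000 strain lacking acrAB efflux and sulA so SOS filamentation is blocked; test concentration not given here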
Settings: E. coli DRC41 growth, higher = more signal, called active from +8 up or from −8 down

z-score, inactive:
CC(=O)OC[C@H]1O[C@@H](ON=C(C)CCC(=O)OC[C@H]2O[C@H](C#Cc3ccccc3)C=C[C@@H]2Oc2ccc(C)cc2)[C@H](OC(C)=O)[C@@H](OC(C)=O)[C@@H]1OC(C)=O 0.142
Cc1cc2c(nc1C)CCCCN2CC(O)CN1CCCc2nc(-c3ccc(Br)cc3)ccc21 (stereo unspecified) 0.353
CCOC(=O)CCN1C(=O)[C@H]2[C@H]3[C@H](O)[C@H](O)CC(=NOCC=C(C)CCC=C(C)C)[C@@H]3CC[C@H]2C1=O 6.79
CC(=O)OC[C@H]1O[C@@H](ON=C(C)CCN2CCCCc3nc(C)c(C)cc32)[C@H](OC(C)=O)[C@@H](OC(C)=O)[C@@H]1OC(C)=O -0.871
CC(=O)OC[C@H]1O[C@H](CCON=C(C)C)C=C[C@@H]1OC(C)=O 0.193
CCCNC(=O)OC[C@H]1O[C@H](CCON=C[C@@H](NS(=O)(=O)c2ccc(C)cc2)[C@H](C)C=CCC(=O)OC)C=C[C@@H]1Oc1ccc(OC)cc1 -0.0353
CCCC[C@H]1CN2[C@@H](CC[C@@H](C)[C@@H]2c2ccc(Br)cc2)C(=O)O1 0.0173
CCC1=NOC(CCC2CC(OC(=O)NCc3cccc4c3OCO4)CC3(CCCC(COC(=O)NCCc4ccc(Cl)cc4)O3)O2)C1 (stereo unspecified) 0.812
COc1ccc(O[C@H]2C=C[C@@H](C#Cc3ccccc3)O[C@@H]2CO)cc1 1.3
CC(C)CON=C1[C@H]2CCn3c(=O)n(C)c(=O)n3[C@H]2[C@H](O)[C@@H]2O[C@H]12 0.253
COC(=O)[C@@H]1CC[C@H](C)[C@@H](c2ccc(Br)cc2)N1C[C@@H](O)CN=[N+]=[N-] 0.323
COC(=O)[C@H](C)NC(=O)CCC1CC(OC(=O)NCCc2ccc(F)cc2)CC2(CCCC(COC(=O)NCc3ccccc3)O2)O1 (stereo partly specified) -0.755
O=C1C[C@H](c2ccccc2)[C@H](c2ccc(Br)cc2)O1 0.421
COc1ccc(O[C@H]2C=C[C@@H](c3ccccc3)O[C@@H]2COC(=O)CCC(C)=NOC[C@@H](O)COCc2ccco2)cc1 -0.541
O=C1[C@H]2[C@H]3[C@H](O)[C@H](O)CC(=NOCc4ccccc4)[C@@H]3CC[C@H]2C(=O)N1c1cccc(Oc2ccccc2)c1 0.589
O=C1[C@H]2[C@H]3[C@H](O)[C@H](O)CC(=NOC[C@@H](O)COCc4ccco4)[C@@H]3CC[C@H]2C(=O)N1Cc1ccc2c(c1)OCO2 2.06
CCOC(=O)[C@H](CC(C)C)NC(=O)CCC1CC(OC(=O)NCc2ccc3c(c2)OCO3)CC2(CCCC(COC(=O)NCc3ccccc3)O2)O1 (stereo partly specified) 0.314
O=C1C2=CC[C@H]3C(=O)N(C4CCCCC4)C(=O)[C@H]3[C@H]2[C@H](O)[C@@H]2O[C@H]12 -0.391
C=CCOCC1CN2[C@@H](CC[C@@H](C)[C@@H]2c2ccc(Br)cc2)C(=O)O1 (stereo partly specified) 0.415
CCOC(=O)[C@H](Cc1ccccc1)NC(=O)CCC1CC(OC(=O)NCc2ccc3c(c2)OCO3)CC2(CCCC(COC(=O)NCCOc3ccccc3)O2)O1 (stereo partly specified) 0.196
CCN1C(=O)[C@H]2[C@H]3[C@H](O)[C@H](O)CC(=NO[C@@H](C)c4cc(-c5c(C)cc(C)cc5C)no4)[C@@H]3CC[C@H]2C1=O 1.16
O=C(NN=C1C[C@@H](O)[C@@H](O)[C@@H]2[C@@H]3C(=O)N(c4ccc(F)cc4F)C(=O)[C@@H]3CC[C@H]12)OCc1ccccc1 0.782
CC#CCOCCC=C1c2ccccc2[C@@H](OC)[C@@H]1C 0.596
CC(CCC(=O)OC[C@H]1O[C@H](C#Cc2ccccc2)C=C[C@@H]1Oc1ccc(C)cc1)=NO[C@H](C)c1cn([C@@H]2COC[C@H]2O)nn1 -0.342
COC(=O)[C@@H]1CC[C@H](C)[C@@H](c2ccc(C)cc2)N1C(=O)c1ccc(C=NOC[C@H]2O[C@H](c3ccccc3)C=C[C@@H]2Oc2ccc(OC)cc2)cc1 -0.234
CC(=O)OC[C@H]1O[C@@H](ON=C2[C@H]3CCn4c(=O)n(-c5ccccc5)c(=O)n4[C@H]3[C@H](O)[C@@H]3O[C@H]23)[C@H](OC(C)=O)[C@@H](OC(C)=O)[C@@H]1OC(C)=O 0.0967
